The values that follow come from article PMC5540273 (PLoS ONE, 2017).

Test systems include VRK2; WEE1; WEE2; WNK1; WNK2; WNK3; WNK4; ZAK; ZAP70; p38-delta.
What all share (conditions): concentration: 1 μM, replicates: in singlicate; n = 1
A further assay deals with T1, VPS34.
T1 construct: gene PIK3C3

The next assay has as its system T2, YANK1.
T2 construct: gene STK32A

Another assay has as its system T3, YANK2.
T3 construct: gene STK32B

The next assay has as its system T4, YANK3.
T4 construct: gene STK32C

The next assay deals with T5, YES.
T5 construct: gene YES1

The test system of another assay is T6, YSK1.
T6 construct: gene STK25

For another assay, the system named is T7, YSK4.
T7 construct: gene MAP3K19

The next assay deals with T8, p38-alpha.
T8 construct: gene MAPK14

Another assay deals with T9, p38-beta.
T9 construct: gene MAPK11

The test system of a further assay is T10, p38-gamma.
T10 construct: gene MAPK12
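Also: KINOMEscan kinase panel screen.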

For `CN(C(=O)c1ccc(-c2cc(-c3c[nH]nc3-c3ccccn3)ccn2)cc1)C1CCOCC1` [GW810083], the “%Inh” value in the assay on VPS34 worked out at 24%; with VRK2, 100%; in the assay on WEE1 it was 0%; in the assay with WEE2, 22%; in the assay with WNK1, 0%; with WNK2, 0%. In addition, the “%Inh” value in the assay on WNK3, in the assay on WNK4, with YANK1, with YANK2, in the assay with YANK3 and with YES was 0% in each case. The “%Inh” value in the assay on YSK1 stood at 0%; in the assay on YSK4, 0%; with ZAK it was 18%; in the assay with ZAP70, 13%; in the assay on p38-alpha, 10%; with p38-beta it was 3%. Further, the “%Inh” value in the assay with p38-delta is 5%; in the assay with p38-gamma it was 0%.
For the molecule `COc1ccc(S(=O)(=O)NC2CCN(c3cc(C)nc(Nc4cccc(C#N)c4)n3)CC2)cc1.O=C(O)C(F)(F)F` [GSK1653539], the “%Inh” value in the assay with VPS34 turned out to be 0%; with VRK2 it was 0%; in the assay on WEE1, 17%; in the assay on WEE2, 6%; with WNK1 it was 15%; in the assay on WNK2, 0%. Also, the “%Inh” value with WNK3 is reported as 38%; in the assay on WNK4 it was 12%; in the assay with YANK1, 4%; in the assay with YANK2, 0%; in the assay on YANK3, 0%; with YES, 4%. In addition, the “%Inh” value in the assay with YSK1 amounted to 20%; with YSK4, 0%; with ZAK, 0%; in the assay with ZAP70 it was 0%; with p38-alpha, 9%; with p38-beta, 0%. Further, the “%Inh” value is recorded as 28% in the assay on p38-delta and 0% in the assay on p38-gamma.
In the case of `COc1cc(Nc2nccc(N3CCC(NC(=O)c4cccc(NC(C)=O)c4)C3)n2)cc(OC)c1OC` (centres unmarked) [GSK1379754], the “%Inh” value in the assay with VPS34 stood at 35%; with VRK2 it was 0%; in the assay on WEE1 it was 4%; in the assay with WEE2 it was 1%; in the assay with WNK1 it was 6%; in the assay on WNK2, 0%. The “%Inh” value in the assay with WNK3 came out at 14%; in the assay with WNK4 it was 0%; with YANK1 it was 0%; with YANK2, 0%; in the assay with YANK3, 0%; in the assay with YES, 18%. Further, the “%Inh” value with YSK1 is on record as 3%; in the assay with YSK4, 19%; in the assay on ZAK, 0%; in the assay with ZAP70, 0%; in the assay on p38-alpha, 0%; with p38-beta, 0%. The “%Inh” value with p38-delta and in the assay on p38-gamma was 0% throughout.
`CN1c2ccc(CNc3ccc(F)cc3)cc2-c2c(cnn2C)S1(=O)=O`: the “%Inh” value is 0% in the assay on VPS34; 0% in the assay with VRK2; 2% with WEE1; 0% in the assay with WEE2; 0% with WNK1; 0% with WNK2. The “%Inh” value with WNK3 was 1%; in the assay with WNK4 it was 0%; in the assay on YANK1, 0%; in the assay on YANK2, 0%; in the assay on YANK3 it was 0%; with YES, 0%. Moreover, the “%Inh” value in the assay with YSK1, in the assay with YSK4, in the assay on ZAK, with ZAP70, in the assay with p38-alpha and with p38-beta was 0% each time. Moreover, the figures for the “%Inh” value with p38-delta and in the assay on p38-gamma were 0% and 14%, respectively.
Consider `O=c1cc(N2CCOCC2)nc2n(Cc3cccc(C(F)(F)F)c3)ccn12` [GSK2297543], for which the “%Inh” value with VPS34 came out at 93.9%; in the assay with VRK2, 0%; with WEE1 it was 6%; with WEE2, 10%; in the assay on WNK1, 2%; in the assay on WNK2 it was 0%. For the same molecule, the “%Inh” value turned out to be 19% with WNK3; 22% in the assay on WNK4; 0% in the assay on YANK1; 0% in the assay with YANK2; 0% with YANK3; 9% in the assay with YES. Also, the “%Inh” value is given as 0% in the assay with YSK1; 0% in the assay with YSK4; 8% in the assay with ZAK; 0% with ZAP70; 0% with p38-alpha; 0% in the assay with p38-beta. The “%Inh” value stood at 21% in the assay on p38-delta and 11% with p38-gamma.
Consider `CCc1nc(-c2cccc(C)c2)c(-c2ccnc(NCc3ccccc3)c2)s1`, for which the “%Inh” value in the assay on VPS34 was 3%; with VRK2, 0%; in the assay on WEE1, 0%; with WEE2 it was 25%; in the assay on WNK1 it was 0%; in the assay on WNK2, 12%. Further, the “%Inh” value is on record as 0% in the assay with WNK3; 0% with WNK4; 0% in the assay with YANK1; 2% in the assay on YANK2; 19% with YANK3; 0% in the assay on YES. Also, the “%Inh” value in the assay on YSK1 worked out at 6%; in the assay on YSK4, 0%; with ZAK it was 11%; in the assay with ZAP70 it was 0%; in the assay with p38-alpha, 99.8%; with p38-beta it was 69%. For the same molecule, the “%Inh” value in the assay on p38-delta and in the assay with p38-gamma was 0% each time.
Take `CC(C)(C)n1cnc2c(N)ncnc21` [SKF-97359]: the “%Inh” value in the assay with VPS34 was 15%; in the assay on VRK2, 100%; in the assay on WEE1, 0%; in the assay with WEE2, 12%; with WNK1 it was 0%; with WNK2, 25%. The “%Inh” value in the assay on WNK3 was 40%; in the assay on WNK4, 0%; in the assay with YANK1 it was 0%; in the assay with YANK2 it was 0%; with YANK3, 0%; with YES it was 27%. The “%Inh” value amounted to 0% in the assay with YSK1; 0% in the assay on YSK4; 0% in the assay with ZAK; 21% in the assay with ZAP70; 0% with p38-alpha; 0% in the assay with p38-beta. For the same molecule, the figures for the “%Inh” value in the assay on p38-delta and in the assay with p38-gamma were 0% and 2%, respectively.
As to `Fc1ccc(-c2ncn(CCCN3CCOCC3)c2-c2cccnc2)cc1` [SB-211743], the “%Inh” value stood at 0% with VPS34; 20% with VRK2; 0% in the assay on WEE1; 0% in the assay with WEE2; 8% in the assay on WNK1; 0% in the assay with WNK2. Further, the “%Inh” value in the assay on WNK3, in the assay on WNK4, in the assay on YANK1, in the assay with YANK2, in the assay on YANK3 and in the assay on YES was 0% throughout. Besides, the “%Inh” value in the assay with YSK1 came out at 0%; with YSK4, 22%; in the assay on ZAK, 0%; with ZAP70, 0%; in the assay on p38-alpha, 0%; with p38-beta it was 0%. In addition, the “%Inh” value is 0% in the assay on p38-delta and 48% with p38-gamma.
Turning to `c1ccc(-c2cc(-c3c[nH]nc3-c3ccccn3)ccn2)cc1` [GW576604], the “%Inh” value in the assay on VPS34 was 18%; in the assay on VRK2 it was 2%; in the assay on WEE1, 2%; with WEE2, 0%; in the assay with WNK1, 0%; in the assay with WNK2 it was 18%. Further, the “%Inh” value was 0% in the assay on WNK3; 11% in the assay with WNK4; 12% in the assay on YANK1; 0% with YANK2; 0% in the assay with YANK3; 0% in the assay with YES. Also, the “%Inh” value with YSK1 came to 0%; in the assay with YSK4, 13%; with ZAK, 16%; in the assay on ZAP70 it was 0%; with p38-alpha it was 47%; in the assay with p38-beta, 0%. For the same molecule, the figures for the “%Inh” value in the assay on p38-delta and in the assay on p38-gamma were 40% and 0%, respectively.
On to `O=C(NCCNc1ccnc(Nc2ccc(F)cc2)n1)Nc1ccccc1F` [GSK1379880], for which the “%Inh” value is listed as 0% in the assay on VPS34; 0% with VRK2; 13% in the assay on WEE1; 3% in the assay with WEE2; 0% in the assay with WNK1; 0% in the assay with WNK2. Further, the “%Inh” value in the assay with WNK3 is reported as 4%; with WNK4, 41%; in the assay with YANK1, 2%; in the assay on YANK2, 0%; in the assay with YANK3, 0%; in the assay on YES, 9%. Further, the “%Inh” value with YSK1 was determined as 0%; in the assay with YSK4 it was 26%; with ZAK, 0%; in the assay on ZAP70 it was 0%; in the assay with p38-alpha, 0%; in the assay on p38-beta it was 0%. The figures for the “%Inh” value with p38-delta and in the assay with p38-gamma were 52% and 0%, respectively.
